We go through 38 compounds from PubChem BioAssay (NCATS).

Each structure is given as a SMILES string. Records with an inconclusive call do not appear. A number with no mark means an inactive call. Calls of active or inactive are those of the source. Calls come from the whole dose curve; as a rule, active = well fitted inhibition curve with a large enough effect; inconclusive = small, poorly fitted or top-dose-only effect; inactive = flat fitted curve, though single readings scatter.
% is set by controls: 0 for no effect and ±100 for the full control effect.

Sequence of Phospholipid hydroperoxide glutathione peroxidase GPX4 (Homo sapiens) (P36969 whole entry, looked up): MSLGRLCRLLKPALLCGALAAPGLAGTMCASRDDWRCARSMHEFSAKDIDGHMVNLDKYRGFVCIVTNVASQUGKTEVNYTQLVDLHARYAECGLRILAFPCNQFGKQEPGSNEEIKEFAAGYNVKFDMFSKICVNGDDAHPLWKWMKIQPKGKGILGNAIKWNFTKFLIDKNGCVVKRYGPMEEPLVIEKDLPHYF

In this experiment the target is Phospholipid hydroperoxide glutathione peroxidase GPX4 (Homo sapiens) (UniProt P36969). The experiment is described as follows: Primary qHTS Assay for Inhibitors of Recombinant Selenoprotein Glutathione Peroxidase 4 (GPX4) (AID 1845192). Note: nearly all actives have a fitted effect of over 65% in size. The settings on record: recombinant GPX4, GR-coupled NADPH fluorescence, 15 min; series mostly up to 50 µM; activity change, negative = inhibition: at the top concentration. In outline:
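NADPH consumption, followed by fluorescence at 340/450 nm between 0 and 15 min, reports GPX4 activity via coupled glutathione reductase (100 nM). Enzyme 200 nM was pre-exposed to compound 30 min; 0.5 mM cumene hydroperoxide and 1 mM GSH served as substrates.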
Background: In qHTS, concentration-response curves come from the screen itself.
On to `CC(C)Cn1c(=O)n(C)c(=O)c2[nH]cnc21`, for which the “activity change, negative = inhibition” value was 3.58%.

On to `O=c1[nH]c2ccccc2c2ccccc12`, for which the “activity change, negative = inhibition” value was -10.8%.

In the case of `COc1ccc2c(c1)c(CC(=O)O)c(C)n2Cc1ccc(Cl)cc1`, the result was inactive.

Take `NC(=O)CNCCC(c1ccccc1)c1ccccc1`: the “activity change, negative = inhibition” value is -0.671%.

`NC(N)=N[C@@H](CCC(=O)O)C(=O)O`: the result was inactive.

Regarding `CNC(=O)c1cc2c(cn1)[nH]c1ccccc12`, the “activity change, negative = inhibition” value was 2.86%.

For the compound `O=c1cc(-c2ccccc2)[nH]c2nc(Cl)ccc12`, the result was inactive.

Consider `O=C(c1ccc2c(c1)OCCO2)N1CCCCC1`, for which the outcome was inactive.

In the case of `CNc1ncnc2c1ncn2[C@H]1C[C@H](OP(=O)(O)O)[C@@H](COP(=O)(O)O)O1`, the “activity change, negative = inhibition” value is -1.52%.

With `O=c1cc(O)cc(/C=C/c2ccc(O)c(O)c2)o1`, the outcome was inactive.

On to `Oc1cc2c(cc1O)C(c1ccccc1)CNCC2` (stereo not drawn), for which the “activity change, negative = inhibition” value was 4.12%.

`N=C(N)c1ccc(N)cc1`: the result was inactive.

`NC[C@@H]1O[C@H](c2ccccc2)Cc2c1ccc(O)c2O`: the “activity change, negative = inhibition” value was 0.21%.

As to `NC(Cc1cccc(-c2ccccc2CP(=O)(O)O)c1)C(=O)O` (stereo not drawn), the result was inactive.

Take `CC(=O)/C(C)=N/O`: the result was inactive.

In the case of `C[C@](Cc1ccc(O)c(O)c1)(NN)C(=O)O`, the “activity change, negative = inhibition” value is 0.964%.

As to `Cn1ccnc1`, the “activity change, negative = inhibition” value was -7.65%.

In the case of `N#C/C(=C\c1ccc(O)c(O)c1)C(=O)NCCc1ccccc1`, the result was inactive.

Turning to `O=c1ccc2c(OCCCCc3ccccc3)c3ccoc3cc2o1`, the outcome was inactive.

Consider `C#CC(N)CCC(=O)O` (stereo not drawn), for which the outcome was inactive.

In the case of `CNc1cc(NS(=O)(=O)c2ccc(N)cc2)nc(NC)n1`, the “activity change, negative = inhibition” value was -6.25%.

Take `CC(=O)O[C@H]1Cc2ccccc2N(C(N)=O)c2ccccc21`: the Potency entry is “inactive”.

In the case of `O=C(O)C1=CCCNC1`, the “activity change, negative = inhibition” value was -9.96%.

`C[N+](C)(C)CC=O`: the “activity change, negative = inhibition” value is -14.9%.

For `CN1CCc2cc(Cl)c(O)cc2[C@@H](c2ccccc2)C1`, the outcome was inactive.

On to `O=C(O)C1=CCNCC1`, for which the “activity change, negative = inhibition” value is 3.16%.

On to `NCC(O)c1ccc(O)c(O)c1` (stereo not drawn), for which the “activity change, negative = inhibition” value was 1.61%.

In the case of `COc1cc(C(O)C(=O)O)ccc1O` (stereo not drawn), the “activity change, negative = inhibition” value is -4.91%.

On to `Nc1ncnc2c1c(-c1ccc(Oc3ccccc3)cc1)cn2C1CCCC1`, for which the “activity change, negative = inhibition” value was 4.18%.

In the case of `CC(N)=O`, the outcome was inactive.

As to `C=CCN1CCc2c(cc(O)c(O)c2Cl)C(c2ccccc2)C1` (stereo not drawn), the “activity change, negative = inhibition” value was 2.07%.

Take `O=C(O)C1CCNCC1`: the “activity change, negative = inhibition” value is 2.87%.

As to `Nc1nc2c(cnn2CCc2ccccc2)c2nc(-c3ccco3)nn12`, the outcome was inactive.

On to `Cc1ccc2c(c1)C(N1CCN(C)CC1)=Nc1cccnc1N2`, for which the “activity change, negative = inhibition” value was -3.26%.

`Cc1ccccc1/C=C/C1=NCCN1`: the “activity change, negative = inhibition” value was 3.82%.

For `COc1ccccc1N1CCN(CCCCNC(=O)c2ccc3ccccc3c2)CC1`, the “activity change, negative = inhibition” value was -4.83%.

`Nc1ncnc2c1nc(Br)n2C1OC2COP(=O)(O)O[C@@H]2C1O` (stereo partly drawn): the “activity change, negative = inhibition” value is -5.96%.

Consider `Nc1ccc(-c2nc3ccc(-c4nc5ccc(N)cc5[nH]4)cc3[nH]2)cc1`, for which the “activity change, negative = inhibition” value is -11.3%.
